Screening data deposited in PubChem by several laboratories.
V-ATPase pH = alters yeast V-ATPase proton transport; S. cerevisiae, pHLuorin cytosolic pH fluorescence; response, % at 10 µM; hit rate 0.37% among 350,000; AID 504577; in the data active means response mostly above about 7.3%, no sharp cut-off; inactive means mostly below about 5.4%; further: actives read high
Efflux pump mplx = blocks antifungal efflux pumps in multiplex yeast assay; hit rate 0.44% among 330,000; S. cerevisiae Candida pump triplex, Nile Red efflux; inhibition, % at 10 µM;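 active means plate passing quality check with inhibition over a set limit, or well fluorescence over plate mean plus 4 SD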;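 further: Nile Red retained in pooled yeast measured as flow cytometry median fluorescence; 0% = buffer negative control and 100% = Enniatin B positive control; higher means more Nile Red kept so more efflux inhibition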
AI-2 QS mod = modulators of Vibrio harveyi AI-2 quorum sensing system | activity change, % at 7.5 µM | Vibrio harveyi JMH597 AI-2 luminescence/OD600 ratio, 9 h; stronger effect = lower value; strain lacks LuxN and CqsS sensors; 0 = neutral-control median | hit rate 0.4% among 300,000; in the data active means activity change below about -75%, passing the limit was not always enough;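 further: luminescence divided by OD600 gain over 9 h not by final OD600 alone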
Mot1-301 SUMO = inhibitors of SUMOylation pathway: yeast Mot1-301 growth rescue | hit rate 1% among 320,000 | growth rescue, % at 18.8 µM | S. cerevisiae Mot1-301 growth rescue, ATP luminescence, 38.5C; percent above DMSO median, 100 means doubled;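 active means every valid replicate shows activation above 250% relative to neutral control wells; inactive means the rest, any valid replicate at or below 250%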;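 further: OY570 slx delta 5 strain wells were the positive control but not used for scaling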
ATG4B inh = inhibitors of human ATG4B cysteine protease; Q9Y4P1; ATG4B cleavage of LC3-PLA2, NBD-HPC fluorescence, 1 h; inhibition, % at 8.33 µM; hit rate 0.51% among 340,000; AID 504462; in the data active means inhibition above about 40%
Target sequence (Q9Y4P1 whole entry, looked up): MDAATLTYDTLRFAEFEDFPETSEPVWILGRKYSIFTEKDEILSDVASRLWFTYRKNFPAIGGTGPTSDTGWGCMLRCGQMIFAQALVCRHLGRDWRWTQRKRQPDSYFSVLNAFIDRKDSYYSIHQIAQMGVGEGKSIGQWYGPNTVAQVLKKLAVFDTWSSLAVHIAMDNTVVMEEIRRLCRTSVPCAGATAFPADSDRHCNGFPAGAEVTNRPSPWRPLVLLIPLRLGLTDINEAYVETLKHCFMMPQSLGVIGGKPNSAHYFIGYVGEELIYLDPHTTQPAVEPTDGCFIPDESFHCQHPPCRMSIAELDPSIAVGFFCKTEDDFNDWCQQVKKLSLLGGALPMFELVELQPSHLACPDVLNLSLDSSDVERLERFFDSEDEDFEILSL
ATG4B confirm = confirmation of human ATG4B inhibitors. shares compounds with ATG4B inh. ATG4B protease fluorescent substrate cleavage assay. inhibition, % at 8.33 µM. hit rate 92% among 320; in the data active means inhibition above about 39%
PLA2 counter = PLA2 (human) inhibition in ATG4B counter-screen; purified PLA2, NBD-C6-HPC fluorescence, 45 min; inhibition, % at 8.33 µM; hit rate 66% among 1,600; AID 588402; shares compounds with ATG4B inh; in the data active means inhibition above about 50%
Target sequence (P04054 whole entry, looked up): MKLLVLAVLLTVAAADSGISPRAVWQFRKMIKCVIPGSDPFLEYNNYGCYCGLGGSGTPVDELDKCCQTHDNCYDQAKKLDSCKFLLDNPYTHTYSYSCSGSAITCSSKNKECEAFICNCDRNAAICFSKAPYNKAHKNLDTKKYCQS
Starred values were filed as active, the others as inactive; ? = inconclusive; / = not tested or not shown. Compounds with a hit are over-represented: about 2.5% of the library has one in this group of screens.

SMILES | V-ATPase pH | Efflux pump mplx | AI-2 QS mod | Mot1-301 SUMO | ATG4B inh | PLA2 counter | others
O=C(NCc1ccccc1)c1c(O)c2cccc3c2n(c1=O)CCC3 | -1 | 0 | 24 | 38 | -2 | /
CCOc1ccc(C(=O)C2CCN(CC(=O)Nc3ccccc3N3CCOCC3)CC2)cc1 | -3 | 0 | 7 | 18 | 44* | 34 | ATG4B confirm=65*
CCOC(=O)c1sc(NC(=O)CCCn2nc([N+](=O)[O-])c(Cl)c2C)c(C(=O)OCC)c1C | 0 | 0 | 14 | 10 | 57* | 52*
COc1ccc(Oc2c(C)oc3c(CN4CCOCC4)c(O)ccc3c2=O)cc1 | -1 | 0 | 22 | -5 | -15 | /
CCN(CC)c1nc(N)c2c(N)n(-c3ccccc3C)c(=S)c(C#N)c2c1C#N | -5 | 0 | 4 | -9 | 54* | 70*
CCOC(=O)c1sc(-c2ccccc2)cc1NC(=O)Nc1ccccc1 | 0 | 0 | 2 | -18 | 41* | 37 | ATG4B confirm=83*
O=[N+]([O-])CC(=Nc1ccc(F)cc1)N/N=C\c1oc(O)c2ccccc12 | / | 0 | 30 | 1 | / | /
CCCOC(=O)c1c(NC(=O)CCCn2nc([N+](=O)[O-])cc2C)sc(C(=O)OC)c1C | 2 | 0 | 22 | -1 | 33 | /
O=C(CCC(=O)N1CCOCC1)NCCc1ccccc1 | 0 | 0 | / | -10 | -6 | /
O=C(O)C1Nc2ccc(Br)cc2C2C=CCC12 (configuration not stated) | 5 | 0 | 13 | 4 | 64* | 21 | ATG4B confirm=32
CCC1=NN(C(=O)c2cccc(Br)c2)C(O)(c2ccc(Br)cc2)C1 (configuration not stated) | 1 | 0 | 19 | -10 | 43* | 47 | ATG4B confirm=58*
O=C(CN1CCN(S(=O)(=O)c2ccc(Cl)c(Cl)c2)CC1)N1CCCC1 | -1 | 0 | / | 17 | -2 | /
Cc1cc(N/N=C/c2ccccc2Cl)nc(NCc2ccccc2)n1 | 3 | 0 | 27 | 22 | 85* | 91*
CCN(CC)S(=O)(=O)c1cccc(NC(=O)COC(=O)C2CC3C=CC2C3)c1 (configuration not stated) | 2 | 0 | 19 | -17 | -12 | /
Cc1ccc(C(=O)N/N=C(/CC(=O)c2cccs2)C(F)(F)F)cc1 | 0 | 0 | 9 | 11 | 41* | 28
COc1ccccc1NS(=O)(=O)c1cccc(N=C2N=C(N)c3ccccc32)c1 | -5 | 0 | 16 | 165 | 54* | 57*
Cc1cccc(NC(=O)c2ccccc2OCC(=O)N2CCOCC2)c1C | 2 | 0 | 9 | 6 | -8 | /
Cc1nc(SCC(=O)N2CC(=O)Nc3ccccc32)nc(C)c1C | -2 | 0 | 29 | -23 | 0 | /
O=C(O)c1ccc(-c2ccc(/C=C3\NC(=O)N(Cc4ccc(Cl)cc4)C3=O)o2)cc1Cl | -4 | / | 20 | / | 49* | 37 | ATG4B confirm=60*
O=C(Nc1cc(S(=O)(=O)Nc2ccc(Cl)cc2)ccc1N1CCCCC1)c1ccc(F)cc1 | 0 | 0 | 20 | -9 | 42* | 28
CSc1ccccc1Nc1ncnc(N)n1 | -4 | 0 | 16 | -2 | -4 | /
O=C(Nc1ccc(Cl)cc1)Nc1ccccc1CC[N+](=O)[O-] | -2 | 0 | 8 | 250 | 65* | 71*
O=C(COc1ccccc1F)NNC(=O)Cc1ccc(S(=O)(=O)N2CCOCC2)s1 | 4 | 0 | / | -33 | 1 | /
O=C(Nc1cccc2ccccc12)N(CCO)C1CCS(=O)(=O)C1 (configuration not stated) | -4 | 0 | 27 | 166 | -6 | /
O=C(CN1C(=O)/C(=C/c2ccco2)SC1=S)Nc1ccc(C(=O)O)c(O)c1 | 2 | 0 | 37 | 0 | 62* | 20 | ATG4B confirm=57*
SMILES | V-ATPase pH | Efflux pump mplx | AI-2 QS mod | Mot1-301 SUMO | ATG4B inh | PLA2 counter | others
CC(CNc1nc2ccc(Cl)cc2n2cnnc12)c1ccccc1 (configuration not stated) | -1 | 1 | 15 | -6 | -2 | /
Cc1sc2nc(C3CCCCC3)nc(SCC(=O)N3CC(=O)Nc4ccccc43)c2c1C | -1 | 0 | 6 | 9 | 94* | 35 | ATG4B confirm=26*
CCc1nc(SCC(=O)Nc2ccc(Br)cn2)n[nH]1 | 1 | 0 | 30 | 6 | / | /
CN1C(=O)CSc2ccc(NC(=O)NCc3ccc(F)cc3)cc21 | 4 | 0 | ? | -7 | 64* | 79*
Cc1ccc(C(=O)CC(=O)c2cc(Cl)ccc2O)cc1 | -2 | 0 | 41 | 20 | 46* | 47 | ATG4B confirm=72*
CC1(C)CC(=O)C(C=Nc2ccc3c(c2)OCO3)=C(O)C1 | 1 | 0 | 23 | -5 | -7 | /
O=[N+]([O-])c1cccc(S(=O)(=O)Nc2nc3ccccc3nc2Nc2cccc(S(=O)(=O)N3CCCCC3)c2)c1 | -3 | / | 21 | / | 46* | 50
S=C(NCCC(c1ccccc1)c1ccccc1)Nc1cccc(Cl)c1 | 1 | 0 | 7 | -9 | 46* | 70*
Cc1cc(C)c2sc(N(CCCN(C)C)C(=O)c3ccc(S(=O)(=O)N(C)Cc4ccccc4)cc3)nc2c1 | 1 | 0 | 12 | -45 | 42* | 49
O=C(NCc1ccccc1Cl)C1CCCN1S(=O)(=O)c1ccccc1F (configuration not stated) | 0 | 0 | 8 | 39 | -7 | /
COc1cc(C(=O)NC2CC(C)(C)Cc3c2cnn3-c2ccccc2)cc(OC)c1OC (configuration not stated) | -5 | 0 | 19 | -8 | 10 | /
CCCCOC(=O)Oc1ccc2c(=O)c(Oc3cc(C)cc(C)c3)coc2c1 | 2 | 0 | 15 | 0 | 8 | /
Cc1ccc(C(=O)NC2CCCc3c2cnn3-c2ccc(F)cc2F)cn1 (configuration not stated) | 0 | 0 | -4 | 0 | / | /
COC(=O)c1ccc(CSc2nnc(-c3c[nH]c4ccccc34)n2-c2ccccc2)cc1 | 4 | 0 | 17 | 204 | 46* | 67*
Cc1ccc(-c2nnc(SCc3ccccc3F)o2)cc1 | -1 | 0 | -48 | 9 | 48* | 38 | ATG4B confirm=69*
COC(=O)c1cccc(NC(=S)NCc2ccc(F)cc2)c1 | -2 | 0 | -59 | 50 | 42* | 50*
O=C1N/C(=N/NC(=O)c2cccc3ccccc23)S/C1=C\c1ccccc1OCc1ccccc1 | 1 | / | / | / | 91* | 91*
CCCOC(=O)c1c(NC(=O)CCCn2nc([N+](=O)[O-])c(Cl)c2C)sc(C(=O)OC)c1C | 2 | 0 | 13 | -7 | 62* | 57*
N#Cc1c(-c2ccccc2)cc(-c2ccccc2)nc1SCCC(=O)O | 1 | 1 | 10 | 3 | 51* | 68*
Cc1cccc(N=Cc2cc(Br)cc(Cl)c2O)c1 | -1 | 0 | 12 | 97 | 40* | 31 | ATG4B confirm=63*
O=C(CN1C(=O)c2ccccc2C1=O)Oc1ccc(F)cc1 | / | 0 | -10 | 23 | / | /
Nc1nn(-c2ccccc2)c(N)c1N=Nc1ccccc1F | -4 | 0 | -25 | -4 | 70* | 72*
O=C(Nc1ccc(C(=O)O)cc1)/C(=C\c1ccco1)NC(=O)c1ccco1 | 1 | 0 | -4 | 8 | -10 | /
COC(=O)c1cccc(NC(=S)Nc2cccc(Cl)c2Cl)c1 | 2 | 0 | -5 | -3 | 44* | 48
